Out of some 190,000 compounds screened, about 1,300 (0.68%) were called active. Only a selection was taken, and actives are over-represented in it overall. Unmarked numbers belong to inactive results. Rule as the data show it: active = inhibition above about 50%; inactive = the rest.
target: Mannose-6-phosphate isomerase (Homo sapiens) (UniProt P34949); test: MPI inhibition at elevated mannose 6-phosphate – biochemical, fluorescence intensity, high mannose 6-phosphate, primary screen (AID 1220); conditions: recombinant PMI enzyme, coupled fluorescence intensity; at 20 µM; active compounds read high
Sequence (P34949 whole entry, looked up): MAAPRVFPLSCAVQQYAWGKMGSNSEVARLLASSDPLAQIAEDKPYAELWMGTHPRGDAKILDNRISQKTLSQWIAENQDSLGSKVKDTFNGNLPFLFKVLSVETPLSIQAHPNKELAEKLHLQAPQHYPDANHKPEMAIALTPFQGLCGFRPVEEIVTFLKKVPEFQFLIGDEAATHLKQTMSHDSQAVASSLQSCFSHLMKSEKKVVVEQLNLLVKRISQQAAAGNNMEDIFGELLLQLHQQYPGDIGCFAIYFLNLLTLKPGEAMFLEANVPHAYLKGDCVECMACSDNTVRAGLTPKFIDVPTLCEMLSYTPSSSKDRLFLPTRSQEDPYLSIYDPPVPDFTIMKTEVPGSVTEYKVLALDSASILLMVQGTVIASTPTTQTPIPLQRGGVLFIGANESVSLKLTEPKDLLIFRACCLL

Going from `COC(=O)c1cc(COc2ccc3oc(C)c(C(=O)OC(C)C)c3c2)c(C)o1` to `CC(=O)c1cn(CC(=O)Nc2ccc(C)cc2C)c2ccccc12`, the inhibition falls from -0.3% to -0.4%.

Going from `CC(=O)NCC(=O)OCC(=O)Nc1ccc(C(C)=O)cc1` to `O=C(O)CCC(=O)Nc1ccc(C(=O)OCC(=O)c2ccc(Cl)cc2Cl)cc1`, the inhibition rises from -8.8% to 6.3%.

Going from `CC(=C1C2C=CC1C1C(=O)NC(=O)C21)c1ccccc1` (stereo not given) to `O=C(NC1C=CS(=O)(=O)C1)c1ccccc1` (stereo not given), the inhibition rises from 3.8% to 5.8%.

Going from `Cc1c(NC(=O)COc2cccc3c2OC(C)(C)C3)c(=O)n(-c2ccccc2)n1C` to `CCN(Cc1ccccc1)S(=O)(=O)c1cc(C(=O)c2c(N)n(C)c(=O)n(C)c2=O)ccc1OC`, the inhibition rises from -6.1% to 0.7%.

Going from `c1ccc(N2CCN(c3cnc4ccccc4n3)CC2)cc1` to `CCn1c(C)c(C(C)=O)c(N2CCN(c3ccccc3)CC2)nc1=S`, the inhibition falls from 5% to -20.8%.

Going from `CC(=O)N1CCC(=NNS(=O)(=O)c2ccc(C)c([N+](=O)[O-])c2)CC1` to `CC(=O)c1cc(N2CCOCC2)ccc1[N+](=O)[O-]`, the inhibition rises from -31.5% to 2.8%.

Going from `O=C(NCc1nc2ccccc2[nH]1)C1=C[C@H](c2ccccc2)C[C@H](OCc2ccc(CO)cc2)O1` to `CCc1ccc(NCc2cc3c(C)nn(-c4ccccc4)c3[nH]c2=O)cc1`, the inhibition falls from 11% to 8.8%.

First: Cn1c(Cn2c(=O)sc3ccccc32)nnc1SCc1cccc(F)c1
Second: CCCc1nnc2c(N(C)S(=O)(=O)c3ccccc3)nc3ccccc3n12
The inhibition of the first is lower: -7.7% for the first, 4.2% for the second.

Going from `COCCNc1c(-c2ccc(OC)cc2)nc2ccc(Cl)cn12` to `COc1ccc(NC(=O)CSc2ncnc3c2cnn3Cc2ccccc2)cc1`, the inhibition rises from -8.6% to 8.2%.

Going from `Cc1ccc(C)c(S(=O)(=O)N/N=C2/CCCc3ccccc32)c1` to `Cn1cc(S(=O)(=O)CC(=O)N2CCCc3ccccc32)c2ccccc21`, the inhibition rises from -29.2% to 6.6%.

Compared with `CCOC(=O)C1=C(O)C(=O)N(c2ccc(S(N)(=O)=O)cc2)C1c1ccc(OC)cc1` (stereo not given), `CCOC(=O)/C(=C/c1ccc(OC(=O)c2ccccc2)cc1)C(C)=O` is higher in inhibition: 4.3% for the first, 4.7% for the second.

Compared with `COc1cc(C(F)(F)F)nc(-c2ccccn2)n1`, `Cc1cc(C(F)(F)F)nn1C(=O)c1cccnc1Cl` is higher in inhibition: 4.9% for the first, 6.5% for the second.

Compared with `O=C(CN1CCOCC1)Nc1ccc2c(c1)OCO2`, `O=C(CN1CCN(c2ccccc2)CC1)Nc1ccc2c(c1)OCCO2` is lower in inhibition: 4.7% for the first, -3.7% for the second.

First: O=C(c1ccc(N2CCOCC2)cc1[N+](=O)[O-])N1CCOCC1
Second: O=C(Oc1cccc2c(OC(=O)N3CCOCC3)cccc12)N1CCOCC1
The inhibition of the first is higher: 7.3% for the first, 2.4% for the second.

Compared with `O=C(NC1=NCCS1)c1cccc(S(=O)(=O)N2CCCCC2)c1`, `COc1cccc(N2CCN(c3ccc(S(=O)(=O)N4CCCC4)cc3)CC2)c1` is higher in inhibition: 7.1% for the first, 18.6% for the second.

Going from `Cc1cc(N2CCOCC2)nc2ccc(NC(=O)C3CCC(C)CC3)cc12` (stereo not given) to `Cc1nn(-c2ccccc2)c2[nH]c(=O)c(CNCCN3CCOCC3)cc12`, the inhibition rises from 0.8% to 4.3%.

First: COc1ccc(/C(C)=N/NC(=O)C2CC2)cc1
Second: CC(C)c1ccc(OC(=O)NCCO)cc1
The inhibition of the first is lower: -2.9% for the first, 9.1% for the second.

Compared with `CCc1ccc(NC(=S)N2CCCC(C(F)(F)F)C2)cc1` (stereo not given), `CC1CCCN(C(=S)SCC(=O)O)C1` (stereo not given) is lower in inhibition: 13.4% for the first, 0.2% for the second.

Going from `O=C1C(=Cc2ccco2)C(=O)c2ccccc21` to `O=C(CN1C(=O)S/C(=C\c2ccc(O)cc2)C1=O)c1ccccc1`, the inhibition rises from -11.7% to 12.5%.

First: Cc1nc2ccc3[nH]snc3c2n1
Second: Clc1ccc(CSc2ncnc3nc[nH]c23)cc1
The inhibition of the first is lower: 2.6% for the first, 3.6% for the second.

First: Cc1cc(/C=C2\NC(=O)N(Cc3ccc(Cl)cc3)C2=O)c(C)n1C
Second: Cc1cc(=O)[nH]c2c(N=Nc3ccc(O)cc3)c(N)nn12
The inhibition of the first is lower: -58.7% for the first, 45.7% for the second.

Compared with `CS(=O)(=O)N1CCN(c2ccccc2NC(=O)CSc2nnc(-c3ccco3)o2)CC1`, `CC(C)CN(C(=O)CSc1nnc(-c2ccco2)o1)c1c(N)n(Cc2ccccc2)c(=O)[nH]c1=O` is lower in inhibition: 0.5% for the first, -2.6% for the second.

Compared with `Nc1cccnc1-n1nc(C(F)(F)F)cc1C(F)(F)F`, `Cc1ccc(N2C(=O)NC(NC(=O)C(C)(C)C)(C(F)(F)F)C2=O)cc1` (stereo not given) is higher in inhibition: -0.6% for the first, 4.9% for the second.

Compared with `Cc1sc2ncnc(NCC(C)(C)N3CCOCC3)c2c1C`, `CCn1c(C)c(C(C)=O)c(N2CCN(c3ccc(F)cc3)CC2)nc1=S` is lower in inhibition: -3.6% for the first, -6.4% for the second.

Compared with `COCCOC(=O)/C(=C/c1ccc(OC(=O)c2ccccc2)cc1)C(C)=O`, `CCOC(=O)Nc1ccc(Oc2ccccc2)cc1` is higher in inhibition: 0.4% for the first, 4.8% for the second.

Going from `Cn1c2ccccc2c2ncn(CCC3=CCCCC3)c(=O)c21` to `Cc1ccc(-n2c(=O)c3ccccc3n(CC(=O)NCc3ccco3)c2=O)cc1`, the inhibition falls from 9.7% to -5.8%.

Going from `CCOC(=O)CSc1nc(C)c2cc(C)c(C)cc2n1` to `COc1cccc(OC)c1C(=O)Oc1ccc2c(c1)O/C(=C\c1ccncc1)C2=O`, the inhibition rises from 1.6% to 7.7%.

Going from `O=C(Oc1ccc(Cl)c2ccccc12)N1CCCCC1` to `COC(=O)c1ccccc1NC(=O)N1CCN(C(=O)c2ccco2)CC1`, the inhibition rises from -3.1% to 13.1%.

First: CC(C)CCC(C)N=Cc1c(O)n(Cc2ccccc2)c(=O)c2ccccc12 (stereo not given)
Second: CCc1cccc(NC(=O)Cn2cc(C=O)c3ccccc32)c1
The inhibition of the first is higher: 6.3% for the first, -9.7% for the second.

Compared with `N#CC1=C(N)C(C#N)(C#N)C(c2ccc[nH]2)C2CCCC=C12` (stereo not given), `N#CC1=C(N)C(C#N)(C#N)C(c2cccnc2)C2CC(c3ccccc3)CC=C12` (stereo not given) is higher in inhibition: 35.1% for the first, 47.2% for the second.

Going from `CCCCOC(=O)c1ccc(S(N)(=O)=O)o1` to `O=C(COc1ccc(Br)cc1)NCCO`, the inhibition rises from -1.2% to 8.7%.

First: O=C(CCNc1cc(Cl)cc(Cl)c1)c1cccs1
Second: Cc1ccc(NCCC(=O)c2cccs2)cc1Cl
The inhibition of the first is lower: 7.8% for the first, 18.9% for the second.

Going from `C=CCc1cccc(/C=N/c2ncccc2O)c1O` to `C=CCc1cccc(C=Nc2ccc(Br)cc2)c1O`, the inhibition falls from 34.3% to -8.2%.

First: O=C(NCCCN1CCCC1=O)C1CCCO1 (stereo not given)
Second: Cc1ccc(N(C(=O)C2CCCO2)C2C=CS(=O)(=O)C2)cc1Cl (stereo not given)
The inhibition of the first is higher: 5.1% for the first, 0.2% for the second.

First: CC(C)(C)c1nn(-c2ccccc2)c2[nH]c(=O)c(CNc3ccc4c(c3)OCCO4)cc12
Second: Cc1nn(-c2ccccc2)c2[nH]c(=O)c(CNCc3ccc4c(c3)OCO4)cc12
The inhibition of the first is higher: 5.7% for the first, 2.9% for the second.

Compared with `COC(=O)c1ccc(/C=N/NC(=O)CNc2cccc(C)c2)cc1`, `CC(C)(C)NCC(=O)N/N=C/c1ccc(OCc2ccccc2)cc1` is lower in inhibition: 9.8% for the first, -4.4% for the second.

Compared with `CN(C)S(=O)(=O)c1cccc(NC(=S)NC2CCCCC2)c1`, `CN(C)S(=O)(=O)c1cccc(NC(=S)Nc2cc(Cl)cc(Cl)c2)c1` is lower in inhibition: -2.3% for the first, -6.4% for the second.

First: Nc1nn2c(-c3ccccc3)cc(=O)[nH]c2c1N=Nc1ccc(Br)cc1
Second: c1ccc(Nc2ccc3c4c(cccc24)CC3)cc1
The inhibition of the first is lower: 12.3% for the first, 17.7% for the second.

Going from `O=S(=O)(c1ccc(Br)cc1)N1CCN=C1SCc1cccnc1` to `COc1cc(/C=N/NC(N)=O)ccc1OC(=O)c1ccco1`, the inhibition rises from 0.3% to 3.7%.

Going from `COc1ccc(NC(=S)NC(C)Cc2cccs2)cc1` (stereo not given) to `COc1ccc(/C=N/Nc2nccnc2Cl)cc1`, the inhibition falls from 3.7% to -6.9%.

Going from `CC(=O)c1ccc2c3c(cccc13)CC2` to `CCOc1ccc(N(C(=O)C2CCCO2)C2C=CS(=O)(=O)C2)cc1` (stereo not given), the inhibition falls from 6% to -4.8%.

Work on `OC(COc1ccc2c(c1)OCO2)CN1CCN(c2ccc(F)cc2)CC1` (stereo not given) yielded an inhibition of -1%.

With `CN(C)/C=C/C(=O)c1cc(N2CCOCC2)ccc1[N+](=O)[O-]` the inhibition was 55.9% (active).
In the case of `O=C(CN1CCN(c2ccc(O)cc2)CC1)Nc1ccc2c(c1)OCCO2`, the inhibition is reported as 62.8% (active).
With `c1cc2[nH]snc2c2nc(C3CC3)nc12` the inhibition was 54.2% (active).
For `ONc1cccnc1-n1nc(C(F)(F)F)cc1C(F)(F)F`, the inhibition was 67.9% (active).
With `CCOC(=O)/C(=C/c1ccc(OC(=O)c2ccncc2)cc1)C(C)=O` the inhibition was 61.4% (active).
In the case of `O=C(Oc1cccc2c(OC(=O)N3CCCC3)cccc12)N1CCCC1`, the inhibition is reported as 57.3% (active).
For `N#CC1=C(N)C(C#N)(C#N)C(c2cccnc2)C2CCCC=C12` (stereo not given), the inhibition was 50.3% (active).
`COc1cc(NCCC(=O)c2cccs2)c(OC)cc1Cl` was tested, and the inhibition was 51.4% (active).
`C=CCc1cccc(C=Nc2cc(Br)ccc2O)c1O` was tested, and the inhibition was 57% (active).
`Cc1nn(-c2ccccc2)c2[nH]c(=O)c(CNc3ccc(N4CCOCC4)cc3)cc12` was tested, and the inhibition was 55.6% (active).
`Cc1nn(-c2ccccc2)c2[nH]c(=O)c(CNc3ccc4c(c3)OCCO4)cc12` was tested, and the inhibition was 54.2% (active).
`CCN(CCO)c1ccc(NC(=S)Nc2cccc(S(=O)(=O)N(C)C)c2)cc1` was tested, and the inhibition was 54.1% (active).
For `Nc1nn2c(-c3ccccc3)cc(=O)[nH]c2c1N=Nc1ccc(O)cc1`, the inhibition was 55.4% (active).
In the case of `CCn1c(C)c(C(C)=O)c(N2CCN(c3ccc(OC)cc3)CC2)nc1=S`, the inhibition is reported as 50.3% (active).
With `CC(C)c1ccc(OCC(=O)NCCO)cc1` the inhibition was 55.1% (active).
`Nc1ccc2c3c(cccc13)CC2` was tested, and the inhibition was 64.4% (active).
With `O=C(C1CCCO1)N(c1ccc(F)cc1)C1C=CS(=O)(=O)C1` (stereo not given) the inhibition was 52.9% (active).

Reference: PubChem BioAssay AID1220 (Sanford-Burnham Center for Chemical Genomics, 2008)
